Assay outcomes: PubChem, National Center for Advancing Translational Sciences (NCATS)
Compounds with a hit are over-represented: about 21% of the library has one in this group of screens.
Pf growth 48h – Primary qHTS for delayed death inhibitors of the malarial parasite plastid, 48 hour incubation | Potency, µM (titrated, usually from 28.7 µM), for inactives: top-dose activity change, negative = inhibition, usual class: inhibitors | P. falciparum luciferase growth in erythrocytes, 48 h | AID 504832, 2011 | hit rate 5.9% among 310,000; note: potency is the fitted concentration of half-maximal effect; % is set by controls: 0 for no effect and ±100 for the full control effect
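First compound was added to culture medium, then infected red cells at 0.1% parasitemia and 2% hematocrit (final). After incubation at 37 C under 5% CO2, luciferase detection reagent was dispensed and light output recorded.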
AMA1-RON2 inh – qHTS for Inhibitors of AMA1-RON; Towards Development of Antimalarial Drug Lead: Primary Screen | Plasmodium falciparum AMA1 (3D7) - RON2 peptide interaction | AlphaScreen AMA1-biotinylated RON2 peptide binding | Potency, µM (doses to about 58.2 µM), inactives show at the top dose activity change, negative = inhibition, most hits filed as inhibitors | hit rate 0.2% among 360,000 | AID 720542, 2013;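 note: potency is the fitted concentration of half-maximal effect; 0% = vehicle wells and -100% = peptide control; nearly all actives have a fitted effect of over 45% in size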
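AMA1 (3D7) with his tag at 25 nM final met compounds first, then biotinylated RON2 peptide at 25 nM; detection used donor plus acceptor beads, 10 µg/mL apiece, read by AlphaScreen after 30 min at room temperature.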
HCV inh – qHTS Assay for Inhibitors of Hepatitis C Virus (HCV); Huh7.5.1 HCVcc-Cre infection, luciferase reporter, 44 h; Potency, µM (series often up to 41.8 µM), for inactives: at the highest dose activity change, negative = inhibition, most hits filed as inhibitors; hit rate 3.4% among 340,000; note: potency is the fitted concentration of half-maximal effect; % is set by controls: 0 for no effect and ±100 for the full control effect
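Seed cells (1,000/well) for 4 h; treat with compound and infect with HCVcc-Cre, moi about 0.5. Incubate 44 h, then detect luciferase activity.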
Shiga toxin inh – A qHTS for Small Molecule Inhibitors of Shiga Toxin. inhibition, % at 38.7 µM. hit rate 9.2% among 290,000. Vero cells, Shiga toxin protein synthesis inhibition reporter. AID 2315, 2010; in the data active = inhibition mostly above about 28%, no sharp cut-off; inactive = mostly below about 43%; note: 0% is about no effect
Cycloheximide cs – Cycloheximide Counterscreen for Small Molecule Inhibitors of Shiga Toxin | hit rate 12% among 300,000 | max response, % | cell reporter, cycloheximide protein synthesis inhibition counterscreen; in the data active = max response mostly above about 13%, no sharp cut-off; inactive = mostly below about 14%; note: read at 38.3 µM for the half of the compounds with a filed dose; 0% is about no effect
Pf growth 96h – Primary qHTS for delayed death inhibitors of the malarial parasite plastid, 96 hour incubation | P. falciparum luciferase reporter growth, 96 h | Potency, µM (titrated, usually from 28.7 µM), for the others: top-dose activity change, negative = inhibition, hits mostly inhibitors | hit rate 6.9% among 320,000; note: potency is the fitted concentration of half-maximal effect; % is set by controls: 0 for no effect and ±100 for the full control effect
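Compounds incubated with erythrocytes infected by luciferase-expressing P. falciparum (2% hematocrit, 0.05% parasitemia final) for 96 hours, 37 C in 5% CO2. Growth inhibition scored as decreased luciferase luminescence.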
* hit, by the source's call; ? = inconclusive; . = not tested or not shown; [ ] = dose if it differs, or a comment. Unless noted, calls come from the whole dose curve; as a rule, active = well fitted curve in the direction sought with a large enough effect; inconclusive = small, poorly fitted or top-dose-only effect, or another doubt; inactive = no such curve, though single readings can be large; an effect the other way counts as inactive or inconclusive.

SMILES	Pf growth 48h	AMA1-RON2 inh	HCV inh	Shiga toxin inh	Cycloheximide cs	Pf growth 96h
O=C1NC[C@H](CCCCN2C[C@H](Cc3ccc(O)cc3)N(CCc3ccccc3)C(=O)C2=O)N(CC2CCCCC2)C1=O	.	41.9%	.	.	.	.
CCOc1ccc(N2C(=O)C3Sc4[nH]c(=O)sc4C(c4ccc(OC)c(OC)c4)C3C2=O)cc1 (centres undefined)	17.1%	19.6%	-8.0%	23.2	1.4	23.8%
O=C(NCCN1CCc2ccccc2C1)Nc1ccc([N+](=O)[O-])cc1	?	-16.4%	-23.5%	-11.2	5.8	?
CCC(CO)Oc1cc(NCc2ccc(C(F)(F)F)cc2)c2ncn(C(C)C)c2c1 (centres undefined)	.	-4.0%	11.2µM*	.	.	.
Cc1ccn2c(-c3csc(NCc4ccccc4)n3)c(C)nc2c1	13.1µM*	-27.7%	10µM*	10.8	16.7	8.0%
COc1cccc(/C=N/NC(=O)c2c(-c3ccccc3)noc2C)c1OC	.	-0.3%	1.7%	.	.	.
Cc1c(C(=O)N2CCN(c3ccccn3)CC2)sc2ncnc(N3CCN(c4ccccc4)CC3)c12	.	-2.3%	?	.	.	.
O=C(c1ccc(Cl)c([N+](=O)[O-])c1)N1CCN(c2ccccn2)CC1	-9.9%	4.3%	-8.0%	22.1	-2.3	10.4%
COc1cccc(-c2noc(C3CCCN(C(=O)c4ccccc4OC)C3)n2)c1 (centres undefined)	66.3%	-5.9%	?	47.8*	52.1*	?
O=C(COC(=O)c1cccc(S(=O)(=O)N2CCOCC2)c1)Nc1nc(-c2ccccc2Cl)cs1	68.5%	-5.4%	14.0%	93.1*	28.2*	108.3%
CCCN1CCC(=O)N(C(CSc2ccc(Br)cc2)c2ccccc2)CC1 (centres undefined)	.	.	.	76.8*	50.4*	.
COC(=O)CN(c1cc(Cl)ccc1OC)S(=O)(=O)c1ccc(C)cc1	2.08µM*	-4.3%	?	2.5	1.3	-13.6%
CC(=O)N1CCN(Cc2nc(C(c3ccccc3)c3ccccc3)no2)CC1	?	-1.6%	6.0%	-8.4	1.0	?
N#CCCn1cc(C(=O)N2CCCCC2)c(-c2ccc([N+](=O)[O-])cc2)n1	11.4%	8.5%	21.5%	-16.6	-3.8	?
CCCCCC(=O)N1C[C@@H](n2cc(C3CC3)nn2)[C@H](O)C[C@@H]1c1ccc(Cl)cc1	.	-1.6%	.	.	.	.
CCOc1ccc(Nc2ncnc3c2cnn3C)cc1	18.7%	1.0%	-9.9%	19.7	15.6*	-8.0%
c1ccc2nc3ccccc3nc2c1	-3.8%	0.0%	30.1%	44.5	7.1	-7.8%
C#CCOCCOCCOCCNc1nc(N2CCN(C(=O)CCCCCCCCCCNC(=O)[C@H]([C@@H](C)CC)n3cc(CCCCCN)nn3)CC2)nc(N2CCN(C(=O)CCCCCCCCCCNC(=O)[C@@H]([C@H](C)O)n3cc(C)nn3)CC2)n1	0.465µM*	-17.8%	15.7%	.	.	0.37µM*
COCC(C)NC(=O)/C=C/c1ccc(OC)cc1 (centres undefined)	88.9%	9.1%	7.7%	36.2	18.9*	-4.5%
CC1=CC(C)C(=O)N(C)C(C)=C1 (centres undefined)	.	-6.2%	.	.	.	.
Cc1c(C#N)c(O)[nH]c(=O)c1N=Nc1ccc(Br)cc1C(=O)O	-3.0%	48.6%	16.4%	-5.2	-1.0	-17.5%
CCOc1ccc(C2NC(=O)NC(C)=C2[N+](=O)[O-])cc1OC (centres undefined)	-19.9%	13.3%	23.4%	-3.3	-1.1	-19.8%
CN(c1ccccc1)S(=O)(=O)c1cccc(NC(=O)c2ccc(Cl)c([N+](=O)[O-])c2)c1	.	-7.8%[11.6 µM]	11.2µM*	.	.	.
CCC(C)/C(C)=N/NC(=O)c1ccc(COc2ccc(Cl)c(C)c2)cc1 (centres undefined)	62.5%	58.5%	?	33.0	38.5*	44.1%
OCCOCCNc1ncnc2nc[nH]c12	-3.0%	-24.4%	-3.5%	-8.1	-2.1	-1.0%
SMILES	Pf growth 48h	AMA1-RON2 inh	HCV inh	Shiga toxin inh	Cycloheximide cs	Pf growth 96h
COc1ccccc1-c1nn(-c2ccccc2)cc1C(=O)NCC(c1ccco1)N1CCCC1 (centres undefined)	?	12.8%	3.3%	.	.	14.7µM*
COc1ccc([N+](=O)[O-])cc1N(CC(O)CN1C(=O)NC(C)(C)C1=O)S(=O)(=O)c1ccccc1 (centres undefined)	22.5%	-0.1%	15.2%	-15.2	-6.4	14.7µM*
NC(Cc1ccc(Cl)cc1)c1csc(Nc2ccc(C(F)(F)F)cn2)n1 (centres undefined)	.	69.6%	.	.	.	.
CCOC(=O)c1c(S(=O)(=O)Nc2ccc(F)cc2C)c(C)n(C)c1C	-3.2%	-12.8%	-17.6%	-8.2	-1.3	14.7µM*
CC(CCc1ccccc1)NC(=O)c1ccccc1Cl (centres undefined)	?	-0.5%	14.5%	.	9.8	9.28µM*
CCCCNC(=O)CSc1nc2ccc(N3CCOCC3)cc2c(=O)n1Cc1ccc(OC)cc1	?	13.5%	?	-12.6	6.5	?
NNC(=O)c1cccn(Cc2cccc(C(F)(F)F)c2)c1=O	?	88.7%	?	24.4	13.1	?
Cc1cc(NC(=O)CSc2nc3ccsc3c(=O)n2NC(=O)c2ccccc2)no1	286.3%	2.8%	-7.2%	36.6*	36.4*	0.9%
CCO[C@H]1OC(C(=O)NCc2nc3ccccc3[nH]2)=C[C@@H](c2ccccc2)[C@@H]1CCCO	-3.3%	-2.7%	-24.9%	-2.7	-1.9	-6.6%
O=C(c1cccc(S(=O)(=O)N2CCOCC2)c1)N1CCCc2ccccc21	-29.1%	-4.0%	-11.1%	-3.8	-2.6	1.5%
O=C(COC(=O)CCNS(=O)(=O)c1cccs1)Nc1ccccc1	0.0%	-3.0%	1.4%	.	.	25.5%
Nc1nonc1-n1nnc(C(=O)N/N=C/c2cccc(Cl)c2)c1-c1cccs1	4.65µM*	-4.4%	-4.6%	-7.9	0.5	2.33µM*
Cc1cc(NC(=O)c2cc(-c3ccc(C)c(C)c3)nc3ccccc23)no1	0.828µM*	7.8%	?	20.1*	2.6	0.738µM*
Cc1cccc(NC(=O)C2CCN(C(=O)N3CCOc4ccccc43)CC2)c1C	?	5.8%	-0.3%	-3.8	-1.7	14.7µM*
O=C(Nc1nccs1)C(Br)C(Br)c1ccccc1 (centres undefined)	100.5%	11.1%	-16.0%	68.6*	33.7*	146.4%
